Compound activity deposited in PubChem BioAssay by several laboratories.
D1 allo mod = D1 dopamine receptor (human) allosteric modulation. P21728. HEK293 D1, CRE-luciferase, dopamine EC30 potentiation; actives deviate in either direction. B-score at 10 µM. 58,000 tested, 5.9% active;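 active = luminescence count or its row- and column-corrected plate score outside the 99.7% band of the plate's sample wells, on either side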
CYP2C19 activ = increases human CYP2C19 enzyme activity; P33261; AID 1025; 96,000 tested, under 10 active; activation factor at 5 µM; recombinant CYP2C19, luciferin-H EGE luminescence; stronger effect = higher value; 0 = fully inhibited enzyme, 1 = untreated enzyme;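 active = activation factor of at least 2 at 5 µM in the primary screen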;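 also: 0 = wells with 2.5 mM tranylcypromine and 1 = vehicle-only wells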
Target sequence (P33261 whole entry, looked up): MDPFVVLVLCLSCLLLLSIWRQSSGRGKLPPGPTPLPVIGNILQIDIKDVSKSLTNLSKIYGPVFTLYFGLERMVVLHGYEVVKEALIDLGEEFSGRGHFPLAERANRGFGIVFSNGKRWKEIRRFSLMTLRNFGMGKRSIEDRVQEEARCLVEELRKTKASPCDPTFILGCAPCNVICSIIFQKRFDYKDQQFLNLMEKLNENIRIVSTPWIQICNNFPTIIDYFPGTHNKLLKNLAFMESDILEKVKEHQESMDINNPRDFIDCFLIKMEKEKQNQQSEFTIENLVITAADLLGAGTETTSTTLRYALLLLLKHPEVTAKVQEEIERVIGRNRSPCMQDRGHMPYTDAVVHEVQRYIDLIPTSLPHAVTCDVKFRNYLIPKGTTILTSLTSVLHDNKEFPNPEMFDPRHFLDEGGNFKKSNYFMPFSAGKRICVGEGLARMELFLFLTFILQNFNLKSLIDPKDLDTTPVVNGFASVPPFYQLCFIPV
CYP2C19 inhib = blocks human cytochrome P450 2C19; inhibition, % at 5 µM; 96,000 tested, 21% active; AID 778; P33261; CYP2C19 Supersomes, luciferin-H EGE luminescence, 30 min;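 active = CYP2C19 inhibition above a set limit at 5 µM in the primary screen, cut at about 50% in these data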;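 also: plate controls were negative control wells for no effect and 2.5 mM tranylcypromine positive control for full effect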
CYP2C9 inh = inhibitors of human CYP2C9. P11712. CYP2C9 Supersomes, luciferin-H conversion, luminescence. inhibition, % at 5 µM. 96,000 tested, 20% active. AID 777;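 active = blocking of liver enzyme CYP2C9 beyond about 50% at 5 µM, limit read from the data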
CYP2C9 activ = increases human cytochrome P450 2C9 activity; recombinant CYP2C9, luciferin-H conversion, luminescence; stronger effect = higher value; factor 1 = untreated enzyme, 0 = blocked; activation factor at 5 µM; AID 1024; 96,000 tested, 1.4% active;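 active = activation factor of 2 or more for CYP2C9 at a 5 µM dose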;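 also: 0 = sulfaphenazole-blocked wells and 1 = vehicle-only wells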
DAT uptake mod = human DAT dopamine uptake with cocaine, either direction | Q01959 | LLC-PK1 hDAT cells, [14C]-dopamine uptake with cocaine IC80; actives deviate in either direction | 110,000 tested, 1.3% active | B-score at 10 µM;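 active = Z score or B-score, a plate-position-corrected score, falls beyond the plate's 99.7% confidence bounds, in either direction; inactive = both scores lie inside the 99.7% bounds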;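 also: scored against the spread of the other compound wells on the same plate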
The depositor's hits bear a star; . = no result given. In the library only some 28% were active in any assay of this set; here they are far more common.

SMILES	D1 allo mod	CYP2C19 activ	CYP2C19 inhib	CYP2C9 inh	CYP2C9 activ	DAT uptake mod
CCOC(=O)C1CCN(C(=O)c2sc3nc(-c4ccc(F)cc4)cn3c2C)CC1	.	0.8	20	34	0.7	.
O=C(CCCCn1c(=S)[nH]c2ccsc2c1=O)NCc1ccco1	0.069	0.7	33	67*	0.3	0.23
COc1ccc(-n2nc3c(c2NC(=O)c2c(-c4ccccc4Cl)noc2C)CS(=O)(=O)C3)cc1	0.16	0.5	50	82*	0.2	.
Cc1cc(C)cc(N2C(=O)CC(Sc3nnnn3-c3ccccc3)C2=O)c1 (stereo not given)	.	0.5	54*	-49	1.5	-0.3
CC(=O)N1C2CCCCC2S[C@H]2CCCCC21 (stereo not given in full)	.	1	0	31	0.7	-1
CCc1ccc(OCC(=O)N/N=C2\CC(=O)c3ccccc32)cc1	.	0.2	82*	44	0.6	0.94
COc1cccc(C(=O)C2CN(c3ccccc3)CC2c2ccc(Cl)cc2)c1 (stereo not given)	.	1	4	22	0.8	0.46
O=C(c1ccccc1-c1ccccc1)N1CCN(c2ccccn2)CC1	0.14	0.6	40	73*	0.3	.
O=C(NCc1cccnc1)c1nnc(Cc2ccc(F)cc2)o1	0.11	0.2	78*	20	0.8	.
CCCSc1nsc(NC(=O)C(c2ccccc2)c2ccccc2)n1	.	0.8	20	73*	0.3	-0.14
O=C(NCc1ccccn1)C1COc2ccccc2O1 (stereo not given)	0.033	0.2	77*	-1	1	-0.89
O=C(Nc1ccc(F)cc1F)N1CCN(c2ncccn2)CC1	-0.92	0.3	70*	14	0.9	-0.019
Cc1ccc(CSc2nc3ccccc3c(=O)n2CCCC(=O)NCc2ccco2)cc1	.	0.3	74*	98*	0	0.61
CCOC(=O)N1CCN(c2c(Nc3ccc4c(c3)OCCO4)c(=O)c2=O)CC1	0.73	0.9	11	-103	2*	-2.1
Oc1ccc(-n2cnnn2)cc1	.	1.1	-10	-41	1.4	-0.67
Cc1ccc(-c2nc(SCC(=O)NCCN3C(=O)CSC3=O)[nH]c2-c2ccc(C)cc2)cc1	.	1	-1	64*	0.4	.
Cc1[nH]c(=O)cc2ccccc12	-0.81	1	5	-12	1.1	-0.082
CCN(CC(F)(F)C(F)F)S(=O)(=O)c1ccc(NC(=O)OC)cc1	-0.33	0.8	22	41	0.6	-0.26
COc1ccc(C2Nc3ccccc3C(=O)N2Cc2ccco2)cc1COc1ccc(F)cc1 (stereo not given)	.	.	.	.	.	0.97
COc1ccc(C2(O)CCN(CC(=O)Nc3nccs3)CC2)c(OC)c1	-3	0.6	42	14	0.9	0.39
CCCN(CCC)Cc1c(C(=O)OCC)nnn1-c1nonc1N	-0.61	1	0	19	0.8	1.1
CCC(=O)N1c2ccc(S(=O)(=O)CCC(=O)NCc3ccc4c(c3)OCO4)cc2CC1C (stereo not given)	0.59	0.8	23	42	0.6	-2
CCn1c(Cn2nnc(-c3ccccc3)n2)nnc1SCC(=O)Nc1cccc(C(C)=O)c1	-0.6	0.3	70*	42	0.6	1.5
C=CCc1c(C)nc(SC)nc1Nc1ccc(C)cc1	.	0.9	6	5	0.9	0.13
Cc1cccc(OCCCSc2nc3ccccc3[nH]2)c1	.	0.2	77*	2	1	-0.41
SMILES	D1 allo mod	CYP2C19 activ	CYP2C19 inhib	CYP2C9 inh	CYP2C9 activ	DAT uptake mod
O=C(CSc1nnc(-c2cccs2)n1Cc1ccccc1)NCc1ccc2c(c1)OCO2	.	0.5	53*	79*	0.2	2.1
CCCOc1ccc(C(=O)NNC(=S)NC(=O)c2cc(-c3ccc(Cl)cc3)nc3ccccc23)cc1	.	0.9	8	50*	0.5	-0.73
C=CCn1c(SC2CCOC2=O)nc2scc(C3CC3)c2c1=O (stereo not given)	-0.22	0.2	83*	77*	0.2	-1.2
COc1ccc(C2/C(=C(\O)c3cc(C)ccc3C)C(=O)C(=O)N2CCN(C)C)cc1OC (stereo not given)	-0.082	1	-4	33	0.7	0.013
Cc1cc(NC(=O)C2CC(c3ccc(Cl)cc3)=NO2)no1 (stereo not given)	.	0.8	16	21	0.8	-0.029
Clc1ccc(Oc2nc(N3CCOCC3)nc(N3CCOCC3)n2)cc1	.	1	2	4	1	0.79
COc1ccc(C2=CC(=O)CCC2)cc1	.	.	.	.	.	0.047
CC(=O)c1cccc(NC(=O)c2cc3nc(C)cc(C)n3n2)c1	-0.65	1	-3	-1	1	0.37
Cc1ccc2c(COC(=O)C3=COCCO3)cc(=O)oc2c1	-4.8*	0.9	11	8	0.9	-0.18
CCOC(=O)CSc1nc2c(c(=O)[nH]c(=O)n2C)n1C/C=C(/C)Cl	3	1.1	-9	-3	1	-0.63
O=C(CN1C(=O)C2C3C=CC(C3)C2C1=O)NCCc1ccccc1 (stereo not given)	1.1	0.7	33	21	0.8	-1
CCCCCCCC1(C)NC(=O)N(c2ccccc2)N1 (stereo not given)	.	0.4	57*	24	0.8	-0.051
CCOc1ccc(NC(=O)CSc2nnnn2CC(=O)O)cc1	0.081	.	.	.	.	-1
Cc1noc(C)c1CSCC(=O)OCC(=O)Nc1sccc1C#N	0.033	0.6	38	67*	0.3	0.62
Clc1cccc(-c2nnc(-c3ccccc3)o2)c1	.	0.8	22	4	1	-1.4
CC(CC(=O)Nc1ccc2c(c1)OCCO2)c1ccccc1 (stereo not given)	.	0.5	52*	42	0.6	-0.91
CCCCCc1nc(N)c(C#N)c(-c2ccco2)c1CCCC	.	1.1	-12	12	0.9	-0.032
COc1ccc(CCNC(=O)COC(=O)c2ccc(Br)o2)cc1	.	0.6	42	78*	0.2	0.039
c1ccc(Oc2cc(-c3ccccc3)ncn2)cc1	.	0.3	66*	13	0.9	0.36
N#Cc1cc2ccccc2nc1SCc1cccnc1	.	0.5	52*	40	0.6	-0.49
CCn1cc(C(=O)NCCCN2CC(C)CC(C)C2)c(=O)c2cc(S(=O)(=O)N(C)C)ccc21 (stereo not given)	0.018	0.8	18	-6	1.1	1.1
CC(C)(C)[C@H]1C=C(C(=O)N2CCN(Cc3ccccc3)CC2)O[C@@H](OCc2ccc(CO)cc2)C1	.	.	.	.	.	1.6
Cc1ccc(C(=O)NCc2cccs2)cc1S(=O)(=O)N1CCCCC1	.	0.6	38	56*	0.4	-0.34
CCOC(=O)C1CCCN(C(=O)Cn2nc(CC)n3c(cc4sccc43)c2=O)C1 (stereo not given)	0.039	0.2	84*	45	0.6	0.054
C=C1[C@@H](OC(C)=O)CC[C@]2(C)[C@@H]1C[C@@H]1C[C@H](OC(C)=O)C(C)=C([C@@H](OC(C)=O)[C@@H]2OC(C)=O)C1(C)C	.	.	.	.	.	0.8
COc1ccccc1-c1cc2nc(C)c(CCC(=O)NC(C)CCc3ccco3)c(C)n2n1 (stereo not given)	.	0.1	90*	89*	0.1	1
NC1=NC[C@H](Cc2ccc(O)cc2)N1CCCCC1CCCCC1	.	.	.	.	.	-4.1*
